Eight sequences from PMC4081100, “A DNA-binding-site landscape and regulatory network analysis for NAC transcription factors in Arabidopsis thaliana” can be followed below.

What all share (assay): universal protein binding microarray (PBM); transcription factors of Arabidopsis thaliana; high values mean tight binding
One assay addresses T1, GST-ANAC092(1-176) (Arabidopsis thaliana, UniProt Q9FKA0 1-176).
T1 sequence: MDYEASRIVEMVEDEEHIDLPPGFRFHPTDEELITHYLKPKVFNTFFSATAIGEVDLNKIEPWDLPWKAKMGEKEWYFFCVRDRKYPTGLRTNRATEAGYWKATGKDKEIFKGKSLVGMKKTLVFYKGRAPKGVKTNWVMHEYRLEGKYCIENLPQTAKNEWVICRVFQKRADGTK
The settings on record: protein: recombinant; tags: GST; chain copies: 2; dsDNA, one strand shown. The method in brief:
(§1)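 Protein amounts were determined by A280 or anti-GST western blot after glutathione–Sepharose 4B purification of GST-tagged proteins induced in cells, with zinc acetate included for zinc-finger proteins. Duplicate runs at 200 to 500 nM final were done on custom all-10-mer Agilent 4 × 180K arrays made double-stranded by primer extension. The normalised enrichment score (E-score) over gapped and ungapped 8-mers is the measure of binding.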

The target in a further assay is T2, GST-ANAC055(1-171) (Arabidopsis thaliana, UniProt Q9LDY8 1-171).
T2 sequence: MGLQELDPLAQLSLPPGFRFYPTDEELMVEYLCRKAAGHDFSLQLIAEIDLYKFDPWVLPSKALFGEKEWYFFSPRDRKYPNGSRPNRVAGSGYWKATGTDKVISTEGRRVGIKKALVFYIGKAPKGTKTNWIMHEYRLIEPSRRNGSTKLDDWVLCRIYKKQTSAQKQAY
The settings on record: protein: recombinant; tags: GST; chain copies: 2; dsDNA, one strand shown. The method in brief: as §1

In assay [1] the target is T3, GST-ANAC092(1-285) full length (Arabidopsis thaliana, UniProt Q9FKA0 1-285).
T3 sequence: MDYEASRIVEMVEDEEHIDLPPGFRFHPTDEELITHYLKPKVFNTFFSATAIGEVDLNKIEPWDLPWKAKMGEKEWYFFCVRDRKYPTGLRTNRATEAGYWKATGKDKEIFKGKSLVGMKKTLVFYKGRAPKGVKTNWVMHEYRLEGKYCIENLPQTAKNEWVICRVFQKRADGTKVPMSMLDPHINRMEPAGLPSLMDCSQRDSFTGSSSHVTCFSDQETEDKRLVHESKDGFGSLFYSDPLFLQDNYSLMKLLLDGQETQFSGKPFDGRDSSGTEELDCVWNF
The settings on record: protein: recombinant; tags: GST; chain copies: 2; dsDNA, one strand shown. The method in brief:
as §1

Another assay has as its target T4, GST-NAP(1-166) (Arabidopsis thaliana, UniProt O49255 1-166).
T4 sequence: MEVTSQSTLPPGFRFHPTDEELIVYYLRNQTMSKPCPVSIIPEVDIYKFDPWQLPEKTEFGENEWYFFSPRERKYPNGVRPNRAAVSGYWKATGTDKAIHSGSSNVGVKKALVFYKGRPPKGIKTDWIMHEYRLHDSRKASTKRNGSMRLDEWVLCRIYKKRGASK
The settings on record: protein: recombinant; tags: GST; chain copies: 2; dsDNA, one strand shown. The method in brief:
as §1

The target of the next assay is T5, GST-NST2(1-184) (Arabidopsis thaliana, UniProt Q9M274 1-184).
T5 sequence: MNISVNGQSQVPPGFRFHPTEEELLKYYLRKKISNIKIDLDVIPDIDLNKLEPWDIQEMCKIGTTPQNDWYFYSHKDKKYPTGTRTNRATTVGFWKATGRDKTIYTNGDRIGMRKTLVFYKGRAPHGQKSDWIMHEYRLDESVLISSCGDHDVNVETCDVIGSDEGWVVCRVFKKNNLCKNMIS
The settings on record: protein: recombinant; tags: GST; chain copies: 2; dsDNA, one strand shown. The method in brief:
as §1

In the next assay the target is T6, GST-SND1(1-203) (Arabidopsis thaliana, UniProt Q9LPI7 1-203).
T6 sequence: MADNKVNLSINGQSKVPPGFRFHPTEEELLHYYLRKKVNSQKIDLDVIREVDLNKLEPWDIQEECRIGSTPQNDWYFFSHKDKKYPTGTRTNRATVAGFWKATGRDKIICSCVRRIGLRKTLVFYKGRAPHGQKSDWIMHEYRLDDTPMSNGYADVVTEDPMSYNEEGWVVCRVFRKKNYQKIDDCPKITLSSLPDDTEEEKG
The settings on record: protein: recombinant; tags: GST; chain copies: 2; dsDNA, one strand shown. The method in brief: as §1

The target of the next assay is T7, GST-VND7 NAC domain (Arabidopsis thaliana, UniProt Q9C8W9 9-158).
T7 sequence: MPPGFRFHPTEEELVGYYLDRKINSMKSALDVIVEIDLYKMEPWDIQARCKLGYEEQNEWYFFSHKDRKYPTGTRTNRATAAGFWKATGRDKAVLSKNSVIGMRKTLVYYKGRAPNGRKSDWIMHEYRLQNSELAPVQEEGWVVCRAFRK
The settings on record: protein: recombinant; tags: GST; chain copies: 2; dsDNA, one strand shown. The method in brief: as §1

Another assay concerns the target GST-NTL6(1-168) (Arabidopsis thaliana, UniProt Q9SCK6 1-168). The settings on record: protein: recombinant; tags: GST; chain copies: 2; dsDNA, one strand shown. The method in brief: as §1
The target of the next assay is T8, GST-ANAC019 NAC domain (Arabidopsis thaliana, UniProt Q9C932 14-162).
T8 sequence: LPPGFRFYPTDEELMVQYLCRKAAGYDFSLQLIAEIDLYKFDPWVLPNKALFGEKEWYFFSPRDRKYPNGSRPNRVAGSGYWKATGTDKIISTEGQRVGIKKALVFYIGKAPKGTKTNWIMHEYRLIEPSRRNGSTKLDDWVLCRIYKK
The settings on record: protein: recombinant; tags: GST; chain copies: 2; dsDNA, one strand shown. The method in brief:
as §1

For a further assay, the target named is T9, GST-ATAF1 NAC domain (Arabidopsis thaliana, UniProt Q39013 7-158).
T9 sequence: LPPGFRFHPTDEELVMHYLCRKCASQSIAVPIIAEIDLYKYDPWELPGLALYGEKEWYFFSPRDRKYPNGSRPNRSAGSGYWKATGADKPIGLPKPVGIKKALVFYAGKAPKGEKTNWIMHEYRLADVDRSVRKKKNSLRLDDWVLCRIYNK
The settings on record: protein: recombinant; tags: GST; chain copies: 2; dsDNA, one strand shown. The method in brief:
as §1

Another assay has as its target T10, GST-NTL8 NAC domain (Arabidopsis thaliana, UniProt Q9XIN7 14-156).
T10 sequence: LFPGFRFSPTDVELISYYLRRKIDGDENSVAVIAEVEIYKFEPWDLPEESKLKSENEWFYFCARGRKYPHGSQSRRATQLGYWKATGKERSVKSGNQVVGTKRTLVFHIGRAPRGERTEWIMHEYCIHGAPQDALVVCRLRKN
The settings on record: protein: recombinant; tags: GST; chain copies: 2; dsDNA, one strand shown. The method in brief: as §1

Another assay has as its target GST-WRKY1(266-371) (Arabidopsis thaliana, UniProt Q9SI37 266-371). The settings on record: protein: recombinant; tags: GST; dsDNA, one strand shown. The method in brief: as §1

GST-WRKY1(266-371), sequence (Q9SI37 266-371): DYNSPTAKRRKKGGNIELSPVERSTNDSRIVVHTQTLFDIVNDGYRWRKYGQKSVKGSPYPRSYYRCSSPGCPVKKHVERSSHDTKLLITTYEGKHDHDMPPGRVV
GST-NTL6(1-168), sequence (Q9SCK6 1-168): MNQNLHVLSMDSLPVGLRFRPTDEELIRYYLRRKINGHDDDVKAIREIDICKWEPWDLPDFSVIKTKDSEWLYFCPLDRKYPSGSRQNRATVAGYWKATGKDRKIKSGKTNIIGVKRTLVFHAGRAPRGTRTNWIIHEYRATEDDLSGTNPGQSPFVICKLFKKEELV

CTAGCGTA: the binding signal stood at 0.262 E-score in the assay with GST-ANAC092(1-176); 0.0674 E-score with GST-ANAC055(1-171); 0.398 E-score in assay [1]; 0.0722 E-score in the assay with GST-NAP(1-166); 0.168 E-score with GST-NST2(1-184); 0.45 E-score in the assay with GST-SND1(1-203). Moreover, the binding signal in the assay with GST-VND7 NAC domain came out at 0.118 E-score.
For the sequence AAGAAACC, the binding signal with GST-ANAC092(1-176) is 0.246 E-score; with GST-NTL6(1-168), 0.261 E-score; with GST-ANAC019 NAC domain, 0.0937 E-score; with GST-ANAC055(1-171), 0.135 E-score; with GST-ATAF1 NAC domain it was 0.177 E-score; in [1], 0.311 E-score. Besides, the binding signal with GST-NST2(1-184) was found to be 0.265 E-score; in the assay with GST-NTL8 NAC domain, 0.435 E-score; in the assay with GST-SND1(1-203) it was 0.216 E-score; with GST-VND7 NAC domain it was 0.139 E-score.
As to GCGTCAAA, the binding signal came out at 0.0819 E-score in assay [1]; 0.052 E-score with GST-NST2(1-184); 0.0775 E-score with GST-NTL8 NAC domain; 0.0924 E-score with GST-SND1(1-203); 0.0799 E-score in the assay with GST-VND7 NAC domain; 0.409 E-score with GST-WRKY1(266-371).
Take GAGGGTAA: the binding signal with GST-ANAC092(1-176) stood at 0.0757 E-score; with GST-NTL6(1-168), 0.17 E-score; with GST-ANAC055(1-171), 0.0669 E-score; with GST-ATAF1 NAC domain, 0.123 E-score; in [1], 0.109 E-score; in the assay with GST-NST2(1-184) it was 0.173 E-score. The binding signal with GST-NTL8 NAC domain stood at 0.474 E-score; with GST-SND1(1-203), 0.108 E-score; with GST-VND7 NAC domain it was 0.079 E-score.
For the sequence CGTTGACA, the binding signal with GST-SND1(1-203) amounted to 0.0727 E-score; with GST-WRKY1(266-371) it was 0.464 E-score.
For the sequence GTCAAACA, the binding signal was 0.11 E-score in [1], 0.0891 E-score with GST-SND1(1-203), 0.0699 E-score in the assay with GST-VND7 NAC domain and 0.475 E-score in the assay with GST-WRKY1(266-371).
In the case of GAAGGGAA, the binding signal came to 0.091 E-score with GST-ANAC092(1-176); 0.227 E-score with GST-NTL6(1-168); 0.101 E-score with GST-ANAC019 NAC domain; 0.0954 E-score with GST-NST2(1-184); 0.44 E-score with GST-NTL8 NAC domain; 0.112 E-score in the assay with GST-SND1(1-203). The binding signal in the assay with GST-VND7 NAC domain turned out to be 0.0803 E-score.
With ACCTTTCC, the binding signal in the assay with GST-ANAC092(1-176) turned out to be 0.188 E-score; with GST-NTL6(1-168), 0.196 E-score; with GST-ANAC055(1-171), 0.0893 E-score; in assay [1], 0.0538 E-score; with GST-NST2(1-184), 0.0986 E-score; in the assay with GST-NTL8 NAC domain it was 0.431 E-score. Moreover, the values for the binding signal in the assay with GST-SND1(1-203) and in the assay with GST-VND7 NAC domain were 0.143 E-score and 0.0596 E-score, respectively.
